Assay outcomes as filed in PubChem BioAssay.
An excerpt weighted towards active compounds, which were near 8% of everything screened.
SW480 rerep = A quantitative high throughput screen for small molecules that induce DNA re-replication in SW480 colon adenocarcinoma cells; SW480 DNA re-replication, Hoechst DNA content imaging, 48 h; Potency, µM (series often up to 46.1 µM), for the others: at the highest dose re-replication activation, actives largely listed as activators; 340,000 compounds, 1.8% hits; AID 624297, 2012; note: % of control where 0% means no effect; nearly all actives have a fitted effect of over 55% in size
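Treated cells incubate 48 hr (37 C, 5% CO2), are stained 40 min with Hoechst, and nuclear fluorescence is enumerated; a rise in nuclei with high DNA signal marks re-replication.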
MCF10A rerep = A quantitative high throughput screen for small molecules that induce DNA re-replication in MCF 10a normal breast cells; MCF 10A DNA re-replication, Hoechst nuclear intensity, 48 h; Potency, µM (highest dose often 46.1 µM), for inactives: at the top dose activity, positive = re-replication, usual class: activators; 350,000 compounds, 2.9% hits; note: % of control where 0% means no effect; nearly all actives have a fitted effect of over 50% in size
KB-3-1 cytotox = qHTS assay for MDR1-selective chemotherapeutics: Primary screen using the parental adenocarcinoma cell KB-3-1. 400,000 compounds, 1.4% hits. KB-3-1 viability, CellTiter-Glo ATP luminescence, 72 h. Potency, µM (highest dose often 46.1 µM), hits mostly cytotoxic; note: % is set by controls: 0 for no effect and ±100 for the full control effect; nearly all actives have a fitted effect of over 60% in size
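Cytotoxicity measured as CellTiter-Glo luminescence after 72 h at 37 C. Compound titrations were pinned onto drug-naive KB-3-1 parental adenocarcinoma cells grown in DMEM with 10% FBS, and normalized data fitted to concentration-response curves.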
HT1080 IDH1KD tx = qHTS for induction of synthetic lethality in tumor cells producing 2HG: qHTS for the HT-1080-IDH1KD cell line | HT-1080 IDH1 knockdown viability, ATP luminescence, 48 h | Potency, µM (series often up to 46.1 µM), without a hit: at the top dose activity, negative = toxicity, usual class: cytotoxic | 360,000 compounds, 2% hits;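 note: 0% = DMSO wells and -100% = cell-free medium wells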
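Cytotoxicity counter-line: IDH1KD HT-1080, 48 h, CellTiter-Glo. Curves classed by r2, magnitude and activity.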
HT1080NT lethal = qHTS for induction of synthetic lethality in tumor cells producing 2HG: qHTS for the HT-1080-NT fibrosarcoma cell line; HT-1080-NT fibrosarcoma viability, CellTiter-Glo ATP luminescence, 48 h; Potency, µM (series often up to 46.1 µM), without a hit: at the top dose activity, negative = less viability, hits mostly cytotoxic; 360,000 compounds, 1.6% hits;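 note: NT is the 2HG producing partner of a matched IDH1 knockdown line; 0% = DMSO-treated cells and -100% = media-only wells without cells; nearly all actives have a fitted effect of over 55% in size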
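Read-out is CellTiter-Glo luminescence after 10 minutes at room temperature, following 48 hours' compound treatment of HT-1080-NT cells (750 cells/well, RPMI, 5% FBS, 37 degrees C).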
KB-V1 cytotox = qHTS assay for MDR1-selective chemotherapeutics: Primary screen using the drug-selected MDR subline cells KB-V1; Potency, µM (series often up to 46.1 µM), actives largely listed as cytotoxic; 400,000 compounds, 3.4% hits; KB-V1 MDR cells viability, CellTiter-Glo, 72 h; note: % is set by controls: 0 for no effect and ±100 for the full control effect; nearly all actives have a fitted effect of over 60% in size
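KB-V1 cells (P-gp-expressing MDR subline of KB-3-1) in phenol-red-free DMEM with 10% FBS were exposed to library compounds over a concentration series for 72 h at 37 degrees C. Viability read by CellTiter-Glo luminescence; concentration-effect curves fitted after normalization.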
Active calls of the source: *; [ ] = another dose, or the depositor's remark. Calls come from the whole dose curve; as a rule, active = well fitted curve in the direction sought with a large enough effect; inconclusive = small, poorly fitted or top-dose-only effect, or another doubt; inactive = no such curve, though single readings can be large; an effect the other way counts as inactive or inconclusive. Potency is the fitted concentration of half-maximal effect.

`COc1ccc(NC(=O)c2c(C)nn(Cc3ccccc3Cl)c2Cl)cc1Cl` gave SW480 rerep -5%, MCF10A rerep 16µM*, KB-3-1 cytotox inactive, HT1080 IDH1KD tx 4%, HT1080NT lethal -2% and KB-V1 cytotox inactive.
ClC(Cl)(Cl)Cl was read as SW480 rerep -7% and MCF10A rerep -1%.
`N#Cc1cc2c(nc1SCC(=O)Nc1cc(Cl)ccc1Cl)C1CCN2CC1` gave SW480 rerep inconclusive, MCF10A rerep 0.58µM*, KB-3-1 cytotox inconclusive, HT1080 IDH1KD tx inconclusive, HT1080NT lethal inconclusive and KB-V1 cytotox 4.1µM*.
CC(=O)OC1(C)CC(C)C(=O)C(C(O)CC2CC(=O)NC(=O)C2)C1 (stereo unspecified) was read as SW480 rerep 0%, MCF10A rerep 17%, KB-3-1 cytotox inconclusive, HT1080 IDH1KD tx 0.13µM*, HT1080NT lethal 1.6µM* and KB-V1 cytotox inconclusive.
For N#Cc1cc2c(nc1SCC(=O)Nc1ccc(Cl)cc1)C1CCN2CC1 the results were SW480 rerep inconclusive, MCF10A rerep 187%, KB-3-1 cytotox inconclusive, HT1080 IDH1KD tx inconclusive, HT1080NT lethal inconclusive and KB-V1 cytotox 2.9µM*.
CCCCC1(CCCC)C(=O)NC(=Nc2cccc(C)c2)NC1=O was read as SW480 rerep 2%, MCF10A rerep 21%, KB-3-1 cytotox inconclusive, HT1080 IDH1KD tx 18µM*, HT1080NT lethal inconclusive and KB-V1 cytotox inconclusive.
`Cc1cccc(NC(=O)Cn2cc(C(=O)c3ccccc3)c3ccccc32)c1C` gave KB-3-1 cytotox inactive and KB-V1 cytotox inactive.
`CCCCCn1c(=O)c(C(=O)Nc2ncccc2C)c(O)c2ccccc21` gave SW480 rerep inconclusive, MCF10A rerep 2%, KB-3-1 cytotox inactive, HT1080 IDH1KD tx 21µM*, HT1080NT lethal 18µM* and KB-V1 cytotox 5.2µM*.
CCOC(=O)[C@]12Cc3cc(OC)ccc3[C@H]1N(Cc1ccccc1)C(=O)c1cc(F)c(F)cc12 was read as SW480 rerep -2%[9.22 µM], MCF10A rerep inconclusive, KB-3-1 cytotox inconclusive, HT1080 IDH1KD tx -1%, HT1080NT lethal -1% and KB-V1 cytotox inconclusive.
For O=C1CN=C(c2cccs2)c2c(sc3c2CCCC3)N1 the results were SW480 rerep 21µM*, MCF10A rerep 13µM*, KB-3-1 cytotox inconclusive, HT1080 IDH1KD tx 10µM*, HT1080NT lethal 11µM* and KB-V1 cytotox inconclusive.
`CC(C)(C)c1cc([N+](=O)[O-])cc(C(C)(C)C)c1O` gave SW480 rerep -13%, MCF10A rerep 13%, KB-3-1 cytotox 12µM*, HT1080 IDH1KD tx inconclusive, HT1080NT lethal inconclusive and KB-V1 cytotox inactive.
`COc1ccc(C(=O)N2CCC3(CC2)OCCO3)cc1` gave SW480 rerep -1%, MCF10A rerep -22%, KB-3-1 cytotox inactive, HT1080 IDH1KD tx 14%, HT1080NT lethal 0% and KB-V1 cytotox inactive.
COc1ccc(-c2nc(CN3C(=O)CN=C(c4ccccc4)c4cc(Cl)ccc43)c(C)o2)cc1 was read as KB-3-1 cytotox inactive and KB-V1 cytotox inconclusive.
Cc1cc(/C=C/c2ccnc3ccccc23)ccc1N(CCCl)CCCl was read as KB-3-1 cytotox inconclusive and KB-V1 cytotox inactive.
Screening COC(=O)C(O)(c1ccc(NC(=S)NC(=O)c2ccc(Cl)cc2Cl)cc1)C(F)(F)F (stereo unspecified) returned SW480 rerep 40%, MCF10A rerep inconclusive, KB-3-1 cytotox inconclusive, HT1080 IDH1KD tx -9%, HT1080NT lethal -19% and KB-V1 cytotox 18µM*.
COC(C(=O)C(O)C(C)O)C1Cc2cc3cc(OC4CC(OC5CC(O)C(OC)C(C)O5)C(OC(C)=O)C(C)O4)c(C)c(O)c3c(O)c2C(=O)C1OC1CC(OC2CC(OC3CC(C)(O)C(OC(C)=O)C(C)O3)C(O)C(C)O2)C(O)C(C)O1 (stereo unspecified) was read as SW480 rerep -4% and MCF10A rerep -8%.
[N-]=[N+]=CC(=O)OCC(N)C(=O)O (stereo unspecified) was read as SW480 rerep 2% and MCF10A rerep 15%.
For COc1ccc(NC(=O)c2sc3nc4c(cc3c2N)N2CCC4CC2)cc1OC the results were KB-3-1 cytotox inactive and KB-V1 cytotox inactive.
`COC(=O)c1sccc1NC(=O)c1ccc(C#N)cc1` gave SW480 rerep inconclusive, MCF10A rerep 5%, KB-3-1 cytotox inactive, HT1080 IDH1KD tx -4%, HT1080NT lethal -2% and KB-V1 cytotox inactive.
Screening Clc1ccc(CC[C@H](Cn2ccnc2)Sc2c(Cl)cccc2Cl)cc1 returned SW480 rerep -4%[20.6 µM] and MCF10A rerep 11%[20.6 µM].
For CCN1/C(=C\C=C\C2=[N+](CC)c3ccccc3C2(C)C)C(C)(C)c2ccccc21 the results were SW480 rerep inconclusive, MCF10A rerep inconclusive, KB-3-1 cytotox inconclusive, HT1080 IDH1KD tx 2.6µM*, HT1080NT lethal 0.65µM* and KB-V1 cytotox 21µM*.
Screening CCOC(=O)[C@]12Cc3ccccc3[C@H]1N(C)C(=O)c1cc(OC)ccc12 returned KB-3-1 cytotox 9.2µM*, HT1080 IDH1KD tx inconclusive, HT1080NT lethal inconclusive and KB-V1 cytotox 7.3µM*.
For COC(=O)C(O)(c1ccc(NC(=S)NC(=O)c2ccc(Cl)cc2Cl)c(C)c1)C(F)(F)F (stereo unspecified) the results were SW480 rerep 17%, MCF10A rerep inconclusive, KB-3-1 cytotox inconclusive, HT1080 IDH1KD tx inconclusive, HT1080NT lethal inconclusive and KB-V1 cytotox inconclusive.
CC[C@H]1CC2CN3CCc4c([nH]c5cc(OC)ccc45)[C@](C(=O)OC)(C2)[C@H]13 was read as SW480 rerep 0.73µM*, MCF10A rerep inconclusive, KB-3-1 cytotox inactive, HT1080 IDH1KD tx -2%, HT1080NT lethal 3% and KB-V1 cytotox inactive.
For CC(=O)c1cn(Cc2ccccc2C#N)c2ccccc12 the results were SW480 rerep inconclusive, MCF10A rerep inconclusive, KB-3-1 cytotox inconclusive, HT1080 IDH1KD tx inconclusive, HT1080NT lethal -8% and KB-V1 cytotox 1.8µM*.
Screening CCOC(=O)[C@]12Cc3cc(OC)ccc3[C@H]1N(Cc1ccccc1)C(=O)c1ccccc12 returned SW480 rerep 25%, MCF10A rerep 17%, KB-3-1 cytotox inconclusive, HT1080 IDH1KD tx 1%, HT1080NT lethal -2% and KB-V1 cytotox inconclusive.
